Measurements reported in PubChem BioAssay.
Several values for one entry are separate records, joined by “and”; a condition that tells them apart may be missing. Identical values can stand only once. Unmarked numbers belong to inactive results. The list shows a part of the results. Activity calls are given as the source filed them.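 The calls were made as follows, unless noted: active = mean inhibition over 43.08%, the solvent-only control mean plus 3 SD; inactive = the rest.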

Columns and labels:
[1] = target: Nuclear receptor coactivator 3 (Homo sapiens) (UniProt Q9Y6Q9); experiment: SRC3 coactivator transcriptional activity inhibitors, confirmation, cell-based, luminescence, quadruplicate (AID 588792); conditions: HEK293 GAL4-SRC3 luciferase reporter, at 3.6 µM, hits give high values;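 also: 0% = DMSO treated cells and 100% = gossypol at 36 µM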
[2] = test system: transactivating tegument protein VP16 (Human herpesvirus 1), Gal4-VP16 luciferase reporter; experiment: VP16 transactivation inhibitors, counter-screen for SRC3 inhibitor project, cell-based, luminescence, high throughput (AID 588794; in the data active = inhibition above about 30%); conditions: mammalian cells, VP16-driven luciferase reporter luminescence; at 3.6 µM; hits give high values
[3] = target: Nuclear receptor coactivator 1 (Homo sapiens) (UniProt Q15788); experiment: SRC1 coactivator transcriptional activity inhibitors, confirmation, cell-based, luminescence, quadruplicate (AID 588820;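 active = mean inhibition above 46.68%, the untreated control wells mean plus 3 SD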;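 also: 0% = DMSO wells and 100% = gossypol 36 µM treated wells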); conditions: HEK293 GAL4-SRC1 luciferase reporter, at 3.6 µM, hits give high values
[4] = VP16 transactivation inhibitors, counter-screen for SRC1 inhibitor project, cell-based, luminescence, high throughput (AID 588824; in the data active = inhibition above about 25%); conditions: cell-based VP16 transactivation luciferase luminescence; at 3.6 µM; hits give high values
[5] = StAR promoter reporter inhibitors, counter-screen for LRH-1 inverse agonist project, cell-based, luminescence, high throughput (AID 651611; in the data active = inhibition above about 28%); conditions: StAR promoter luciferase reporter counterscreen, at 3.6 µM, hits give high values
[6] = target: Nuclear receptor subfamily 5 group A member 2 (Homo sapiens) (UniProt O00482); experiment: LRH-1 (NR5A2) inverse agonists, retest, confirmation, cell-based, luminescence (AID 651613; in the data active = inhibition above about 42%;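 also: HEK293T cells co-transfected with LRH-1 and StAR promoter luciferase reporter; 0% = vehicle wells and 100% = parental cells lacking receptor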); conditions: cell-based LRH-1 luciferase reporter, inverse agonism; at 3.6 µM; hits give high values
[7] = target: Steroidogenic factor 1 (Homo sapiens) (UniProt Q13285); experiment: SF1 (NR5A1) inverse agonists, counter-screen for LRH-1 inverse agonist project, cell-based, luminescence, high throughput (AID 651614; in the data active = inhibition above about 44%;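 also: cells cotransfected with StAR promoter reporter and SF1 expression vector; 0% = vehicle on cells with receptor and 100% = vehicle on cells lacking receptor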); conditions: cell-based SF1 luciferase reporter, at 3.6 µM, hits give high values
[8] = VP16 transactivation reporter inhibitors, counter-screen for LRH-1 inverse agonist project, cell-based, luminescence, high throughput (AID 651615; in the data active = inhibition above about 33%); conditions: Gal4-VP16 luciferase reporter cells, at 3.6 µM, hits give high values
[9] = Gal4-VP16 luciferase reporter inhibitors, counter-screen for COUP-TFII antagonist project, cell-based, luminescence, HEK293 (AID 687007; in the data active = inhibition above about 13%); conditions: at 8.5 µM, hits give high values
[10] = target: COUP transcription factor 2 (Homo sapiens) (UniProt P24468); experiment: NR2F2 transcriptional activity inhibitors, confirmation, cell-based, luciferase reporter, HEK293, triplicate (AID 687008;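 active = mean inhibition over three repeats above a set limit taken from the earlier primary screen, cut at about 38% in these data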;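 also: 100% = cells given the luciferase reporter alone without the COUP-TF2 vector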); conditions: HEK293 NGFI-A luciferase reporter, luminescence; at 8.5 µM; hits give high values
[11] = test system: transactivating tegument protein VP16 (Human herpesvirus 1); experiment: VP16 transactivation reporter inhibitors, counter-screen for SRC2 inhibitor project, cell-based, luminescence, single concentration (AID 652007; in the data active = inhibition above about 36%); conditions: cell-based VP16 transactivation luciferase reporter, at 8.9 µM, hits give high values
[12] = target: Nuclear receptor coactivator 2 (Homo sapiens) (UniProt Q15596); experiment: SRC2 coactivator transcriptional activity inhibitors, confirmation, cell-based, luminescence, HEK293, triplicate (AID 652008;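 active = mean inhibition above 46.5%, the solvent-only control mean plus 3 SD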;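 also: 0% = DMSO-treated cells and 100% = Gossypol at 36 µM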); conditions: HEK293 GAL4-SRC2 luciferase reporter, at 8.9 µM, hits give high values
Nuclear receptor coactivator 2 (Homo sapiens), sequence (Q15596 whole entry, looked up, the tested form may be a part): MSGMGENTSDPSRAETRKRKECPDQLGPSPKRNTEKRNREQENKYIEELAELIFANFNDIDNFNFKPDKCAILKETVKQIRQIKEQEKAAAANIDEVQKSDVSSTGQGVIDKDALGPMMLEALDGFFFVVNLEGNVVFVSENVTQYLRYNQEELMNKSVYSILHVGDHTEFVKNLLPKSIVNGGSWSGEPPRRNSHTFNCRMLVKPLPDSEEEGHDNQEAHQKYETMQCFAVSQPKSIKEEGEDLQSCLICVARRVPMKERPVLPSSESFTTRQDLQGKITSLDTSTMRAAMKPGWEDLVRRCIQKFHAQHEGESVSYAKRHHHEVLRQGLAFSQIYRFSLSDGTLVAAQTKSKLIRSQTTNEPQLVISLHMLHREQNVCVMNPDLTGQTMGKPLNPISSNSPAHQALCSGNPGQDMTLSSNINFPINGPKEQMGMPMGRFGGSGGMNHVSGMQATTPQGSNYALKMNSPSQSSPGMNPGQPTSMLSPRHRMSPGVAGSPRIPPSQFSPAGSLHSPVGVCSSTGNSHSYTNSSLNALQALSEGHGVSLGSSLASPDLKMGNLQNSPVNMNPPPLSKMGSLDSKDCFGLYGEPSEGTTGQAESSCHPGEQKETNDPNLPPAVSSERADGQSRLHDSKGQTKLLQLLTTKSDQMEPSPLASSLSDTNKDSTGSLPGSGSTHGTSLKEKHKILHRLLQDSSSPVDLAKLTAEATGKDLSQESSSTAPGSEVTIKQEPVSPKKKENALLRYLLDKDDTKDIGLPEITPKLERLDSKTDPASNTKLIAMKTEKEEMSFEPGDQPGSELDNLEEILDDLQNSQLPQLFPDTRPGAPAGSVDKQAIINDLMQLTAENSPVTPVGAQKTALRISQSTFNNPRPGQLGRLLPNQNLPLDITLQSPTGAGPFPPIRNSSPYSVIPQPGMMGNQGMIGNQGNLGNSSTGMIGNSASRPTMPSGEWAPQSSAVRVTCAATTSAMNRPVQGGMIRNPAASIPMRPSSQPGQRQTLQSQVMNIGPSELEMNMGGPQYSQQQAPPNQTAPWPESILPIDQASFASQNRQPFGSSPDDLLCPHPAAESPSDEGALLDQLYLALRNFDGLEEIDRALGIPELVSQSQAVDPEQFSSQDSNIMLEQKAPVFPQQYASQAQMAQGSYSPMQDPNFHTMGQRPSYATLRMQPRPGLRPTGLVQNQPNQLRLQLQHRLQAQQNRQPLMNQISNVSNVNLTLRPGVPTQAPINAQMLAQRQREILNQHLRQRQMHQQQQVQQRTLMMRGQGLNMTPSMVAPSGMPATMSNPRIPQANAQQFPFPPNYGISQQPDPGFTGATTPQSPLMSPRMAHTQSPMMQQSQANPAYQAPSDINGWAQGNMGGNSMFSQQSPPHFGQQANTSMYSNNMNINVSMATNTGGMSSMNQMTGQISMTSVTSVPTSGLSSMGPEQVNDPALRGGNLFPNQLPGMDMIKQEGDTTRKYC

Steroidogenic factor 1 (Homo sapiens), sequence (Q13285 whole entry, looked up, the tested form may be a part): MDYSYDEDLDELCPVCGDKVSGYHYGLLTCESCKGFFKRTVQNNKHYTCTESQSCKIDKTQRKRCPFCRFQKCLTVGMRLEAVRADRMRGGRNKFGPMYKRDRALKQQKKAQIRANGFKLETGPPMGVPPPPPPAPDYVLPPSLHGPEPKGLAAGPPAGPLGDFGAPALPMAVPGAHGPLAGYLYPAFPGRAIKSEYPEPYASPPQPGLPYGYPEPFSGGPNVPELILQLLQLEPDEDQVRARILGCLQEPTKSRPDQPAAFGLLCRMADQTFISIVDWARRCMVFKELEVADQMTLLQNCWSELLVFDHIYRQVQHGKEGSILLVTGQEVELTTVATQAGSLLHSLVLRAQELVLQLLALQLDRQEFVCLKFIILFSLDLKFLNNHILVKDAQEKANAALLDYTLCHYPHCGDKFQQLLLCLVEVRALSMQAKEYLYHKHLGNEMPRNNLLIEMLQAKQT
Nuclear receptor coactivator 3 (Homo sapiens), sequence (Q9Y6Q9 whole entry, looked up, the tested form may be a part): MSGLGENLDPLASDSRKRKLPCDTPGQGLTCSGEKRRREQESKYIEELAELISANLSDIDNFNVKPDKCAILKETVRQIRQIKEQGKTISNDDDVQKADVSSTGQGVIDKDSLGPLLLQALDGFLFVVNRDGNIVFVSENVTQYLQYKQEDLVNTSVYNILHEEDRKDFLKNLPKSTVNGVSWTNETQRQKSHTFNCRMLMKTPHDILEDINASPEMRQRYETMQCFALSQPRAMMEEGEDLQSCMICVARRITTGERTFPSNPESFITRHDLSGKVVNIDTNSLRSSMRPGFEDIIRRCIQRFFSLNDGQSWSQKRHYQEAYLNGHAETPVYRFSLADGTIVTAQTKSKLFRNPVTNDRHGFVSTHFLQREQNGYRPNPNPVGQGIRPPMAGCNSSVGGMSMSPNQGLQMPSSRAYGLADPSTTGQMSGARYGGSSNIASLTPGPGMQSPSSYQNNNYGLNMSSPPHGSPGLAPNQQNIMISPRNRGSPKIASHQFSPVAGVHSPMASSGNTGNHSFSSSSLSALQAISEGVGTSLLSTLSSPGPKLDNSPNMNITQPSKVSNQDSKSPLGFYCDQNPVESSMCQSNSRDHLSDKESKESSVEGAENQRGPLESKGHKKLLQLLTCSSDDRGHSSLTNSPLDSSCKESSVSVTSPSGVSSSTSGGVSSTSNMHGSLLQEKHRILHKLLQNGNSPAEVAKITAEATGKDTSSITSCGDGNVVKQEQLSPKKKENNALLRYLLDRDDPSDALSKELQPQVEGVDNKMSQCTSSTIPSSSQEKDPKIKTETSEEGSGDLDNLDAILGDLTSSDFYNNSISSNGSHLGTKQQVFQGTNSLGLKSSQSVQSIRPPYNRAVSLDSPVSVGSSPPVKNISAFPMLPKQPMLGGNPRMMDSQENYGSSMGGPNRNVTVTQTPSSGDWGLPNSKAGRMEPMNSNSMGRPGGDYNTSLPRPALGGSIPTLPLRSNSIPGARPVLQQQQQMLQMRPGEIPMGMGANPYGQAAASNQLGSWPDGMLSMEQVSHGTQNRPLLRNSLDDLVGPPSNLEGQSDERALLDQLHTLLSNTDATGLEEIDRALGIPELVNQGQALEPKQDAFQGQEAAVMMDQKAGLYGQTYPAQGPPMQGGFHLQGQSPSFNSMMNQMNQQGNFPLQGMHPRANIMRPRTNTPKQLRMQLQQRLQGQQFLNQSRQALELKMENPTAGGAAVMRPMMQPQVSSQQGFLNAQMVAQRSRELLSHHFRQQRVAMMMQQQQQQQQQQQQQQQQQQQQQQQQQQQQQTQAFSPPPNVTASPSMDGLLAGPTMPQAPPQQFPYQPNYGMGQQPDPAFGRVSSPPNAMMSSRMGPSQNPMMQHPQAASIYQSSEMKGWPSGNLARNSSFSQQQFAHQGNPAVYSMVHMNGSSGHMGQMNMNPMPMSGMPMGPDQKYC
Nuclear receptor subfamily 5 group A member 2 (Homo sapiens), sequence (O00482 whole entry, looked up): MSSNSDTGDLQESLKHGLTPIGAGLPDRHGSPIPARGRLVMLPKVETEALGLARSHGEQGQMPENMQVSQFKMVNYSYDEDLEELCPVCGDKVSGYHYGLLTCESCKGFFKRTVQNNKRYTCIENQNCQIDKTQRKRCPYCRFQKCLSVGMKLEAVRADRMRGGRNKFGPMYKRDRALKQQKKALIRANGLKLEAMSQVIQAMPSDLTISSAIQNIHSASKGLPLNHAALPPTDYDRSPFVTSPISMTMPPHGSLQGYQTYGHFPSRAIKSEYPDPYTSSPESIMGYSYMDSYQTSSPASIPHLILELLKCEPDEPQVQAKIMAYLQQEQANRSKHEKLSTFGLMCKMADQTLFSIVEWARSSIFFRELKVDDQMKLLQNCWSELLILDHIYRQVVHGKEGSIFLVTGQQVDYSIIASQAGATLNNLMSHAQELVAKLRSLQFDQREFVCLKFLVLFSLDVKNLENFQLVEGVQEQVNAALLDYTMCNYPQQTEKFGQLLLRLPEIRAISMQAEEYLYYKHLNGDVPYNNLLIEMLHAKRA
COUP transcription factor 2 (Homo sapiens), sequence (P24468 whole entry, looked up): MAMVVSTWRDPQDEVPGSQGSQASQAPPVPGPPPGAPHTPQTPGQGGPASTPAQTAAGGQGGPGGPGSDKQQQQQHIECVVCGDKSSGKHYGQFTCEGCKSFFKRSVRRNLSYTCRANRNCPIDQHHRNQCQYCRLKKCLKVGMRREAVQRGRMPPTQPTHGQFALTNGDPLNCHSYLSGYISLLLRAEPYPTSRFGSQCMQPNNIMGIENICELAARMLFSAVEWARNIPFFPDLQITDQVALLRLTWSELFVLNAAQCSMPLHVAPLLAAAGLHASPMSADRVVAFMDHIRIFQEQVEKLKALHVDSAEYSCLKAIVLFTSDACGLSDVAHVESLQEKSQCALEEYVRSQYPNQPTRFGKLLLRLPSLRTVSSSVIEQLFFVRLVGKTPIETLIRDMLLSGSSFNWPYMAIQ

| SMILES | inhibition [1] | inhibition [2] | inhibition [3] | inhibition [4] | inhibition [5] | inhibition [6] | inhibition [7] | inhibition [8] | inhibition [9] | inhibition [10] | inhibition [11] | inhibition [12] |
| --- | --- | --- | --- | --- | --- | --- | --- | --- | --- | --- | --- | --- |
| C[C@]12CC[C@H](O)C[C@H]1CC[C@@H]1C2CC[C@]2(C)[C@@H](C3=CC(=O)OC3)[C@@H](O)C[C@]12O (stereo partly drawn) | 75.3% (active) | 21.1% | -39% | 12.7% | 87.1% (active) | 90.4% (active) | 69.9% (active) | 40.9% (active) | -16.6% | 30.9% |  |  |
| CC(=O)OC1CC2(O)C3CCC4CC(O)CCC4(C)C3CCC2(C)C1C1=CC(=O)OC1 (stereo not drawn) | 95.9% (active) | 84.3% (active) | 71.4% (active) | 83.3% (active) | 96.5% (active) | 111% (active) | 98.7% (active) | 91.9% (active) |  |  | 65.2% (active) | 45.1% |
| O=C(Nc1ccc(OC(=O)N2CCCCC2)cc1)N1CCOCC1 | 24.1% | 1.46% | 9.87% | -2.66% | 29.4% (active) | 19.7% | 37.9% | 14.3% |  |  | 35% | 68.5% (active) |
| O=C1NC2C(=CC(O)C(O)C2O)c2cc3c(c(O)c21)OCO3 (stereo not drawn) | 97.4% (active) | 96.1% (active) | 94.7% (active) | 94.7% (active) | 95.7% (active) | 109% (active) | 98% (active) | 96% (active) |  |  | 79.3% (active) | 75.6% (active) |
| O=C(c1ccccc1)C(CN1CCCC1)c1ccccc1 (stereo not drawn) | 19.4% | 33.5% (active) | 10.9% | 39.2% (active) |  |  |  |  |  |  | 27% | 68.3% (active) |
| NC(=S)c1cn(C2OC(CO)C(O)C2O)c2ncnc(N)c12 (stereo not drawn) | 97.4% (active) | 95.9% (active) | 89.7% (active) | 96.2% (active) | 93.2% (active) | 109% (active) | 98% (active) | 97.9% (active) |  |  | 69.4% (active) | 71.6% (active) |
| CCC1CN2CCc3cc(OC)c(OC)cc3C2CC1CC1NCCc2c1[nH]c1ccc(O)cc21 (stereo not drawn) | 98% (active) | 96.7% (active) | 95.4% (active) | 95.9% (active) | 95.7% (active) | 110% (active) | 98.3% (active) | 98.7% (active) |  |  | 78.1% (active) | 73.4% (active) |
| CCCCN=C[C@]12CCC(O)CC1(O)CCC1[C@@H]2CC[C@]2(C)[C@H](C3C=CC(=O)O3)CCC12O (stereo partly drawn) | 94% (active) | 75.5% (active) | 42% | 75% (active) | 97% (active) | 110% (active) | 98.5% (active) | 85.2% (active) |  |  | 69.6% (active) | 20.9% |
| C=C1C(=O)OC2CC(C)C3C=CC(=O)C3(C)C(O)C12 (stereo not drawn) | 38% | 90.7% (active) |  | 90.6% (active) | 62.5% (active) | 88.6% (active) | 90.1% (active) | 91.2% (active) |  |  |  |  |
| NC(=O)c1cn(C2OC(CO)C(O)C2O)c2ncnc(N)c12 (stereo not drawn) | 96.2% (active) and 97.7% (active) | 97.7% (active) and 97.3% (active) | 90% (active) and 90.1% (active) | 97.9% (active) and 96% (active) | 94.2% (active) and 95% (active) | 109% (active) and 110% (active) | 96.8% (active) and 98% (active) | 95.5% (active) and 97.3% (active) |  |  | 65% (active) and 66.1% (active) | 67.3% (active) and 73.3% (active) |
| O=c1[nH]c(O)c(N=Nc2ccc3c(c2)OCCO3)c(=O)[nH]1 | 53.3% (active) | 25.7% | 6.27% | -1.38% | 22.6% | 9.98% | 42.1% | 9.89% |  |  | 33.9% | 63.6% (active) |
| CC1=CC2OC3CC4OC(=O)C=CC=CC(C(C)O)OCC(O)C5(C)OC5C(=O)OCC2(CC1O)C4(C)C31CO1 (stereo not drawn) | 98.6% (active) | 96.2% (active) | 96.5% (active) | 95.1% (active) | 94.8% (active) | 108% (active) | 96.5% (active) | 96.2% (active) |  |  | 82.1% (active) | 73.5% (active) |
| CC(=O)OC[C@]12CCC(C)=C[C@H]1O[C@@H]1[C@H](O)[C@@H](OC(C)=O)[C@@]2(C)[C@]12CO2 | 98.8% (active) | 97.9% (active) | 98% (active) | 97.8% (active) | 96% (active) | 109% (active) | 98% (active) | 97.1% (active) |  |  | 78.3% (active) | 73% (active) |
| C=C1C(=O)O[C@@H]2C[C@@H](C)[C@@H]3C=CC(=O)[C@@]3(C)[C@@H](O)[C@H]12 | 42.1% | 92.5% (active) |  | 91.7% (active) |  |  |  |  |  |  | 96% (active) | 93.7% (active) |
| CC12CCC3C(CCC4(O)CC(O)CCC34C=O)C1(O)CCC2C1=CC(=O)OC1 (stereo not drawn) | 90% (active) | 67.4% (active) | 14.4% | 67.5% (active) |  | 109% (active) | 96.2% (active) |  |  |  |  |  |
| Cc1ccc(-c2cc(-c3ccccc3)cc(-c3ccccc3)[n+]2-c2ccccc2)cc1 | 86.4% (active) | 89.9% (active) | 67.6% (active) | 85.6% (active) | 83.6% (active) | 110% (active) | 91.4% (active) | 95.2% (active) |  |  | 70% (active) | 61.8% (active) |
| COc1ccc(CC2C(=O)NC(C)C(=O)N(C)C3C(=O)N(C)C(Cc4ccc(O)c(c4)Oc4ccc(cc4)C3O)C(=O)NC(C)C(=O)NC(C)C(=O)N2C)cc1 (stereo not drawn) | 98.6% (active) | 96.7% (active) | 94.8% (active) | 95.5% (active) |  | 111% (active) | 98.8% (active) |  |  |  | 80.4% (active) | 77.1% (active) |
| C=Cc1cc(OC)c2c(c1)c(=O)oc1c2cc(OC)c2c(O)ccc(C3OC(C)C(O)C(C)(O)C3O)c21 (stereo not drawn) | 46.1% (active) | 88.3% (active) | -23.3% | 88% (active) |  |  |  |  |  |  | 42.7% (active) | -166% |
| COC1C(O)C(C)OC(OC2CCC3(C=O)C(CCC4C3CCC3(C)C(C5=CC(=O)OC5)CCC43O)C2)C1O (stereo not drawn) | 96.8% (active) | 89.2% (active) | 81.5% (active) | 88.7% (active) | 93.6% (active) | 110% (active) | 97.2% (active) | 93% (active) | 51% (active) | 76.3% (active) |  |  |
| COc1ccc2c(c1)[nH]c1c(C)nccc12 | 79% (active) | 48.6% (active) | 63.4% (active) | 51.4% (active) |  |  |  |  |  |  | 9.1% | 42.9% |
| CCC(C)C1NC(=O)C(NC(=O)C(CC(C)C)N(C)C(=O)C2CCCN2C(=O)C(C)O)C(C)OC(=O)C(Cc2ccc(OC)cc2)N(C)C(=O)C2CCCN2C(=O)C(CC(C)C)NC(=O)[C@H](C)C(=O)[C@H](C(C)C)OC(=O)CC1O (stereo partly drawn) | 99.5% (active) | 98.2% (active) | 98.5% (active) | 98.1% (active) | 96.4% (active) | 111% (active) | 98.4% (active) | 99% (active) |  |  | 82.2% (active) | 79.6% (active) |
| CC1OC(OC2CC(O)C3(CO)C4C(O)CC5(C)C(C6=CC(=O)OC6)CCC5(O)C4CCC3(O)C2)C(O)C(O)C1O (stereo not drawn) | 97.2% (active) | 89.1% (active) | 80.3% (active) | 87.2% (active) |  | 109% (active) | 96% (active) | 93.5% (active) |  |  | 70.9% (active) | 54% (active) |
| C[C@]12CC[C@H]3[C@@H](CC[C@]4(O)C[C@@H](O)CC[C@]34C=O)[C@@]1(O)CC[C@@H]2C1=CC(=O)OC1 | 92.8% (active) | 81.1% (active) | 46.8% (active) | 79.7% (active) |  | 110% (active) | 98.7% (active) |  |  |  |  |  |
| O=[N+]([O-])c1ccc(N(CCO)CCO)c2c1no[n+]2[O-] | 52.6% (active) | 27.8% | 29.1% | 14.5% | 70.7% (active) | 76.2% (active) | 74.4% (active) | 28.9% |  |  | 29.9% | 56.3% (active) |
| O=C1CN=C(c2ccc[nH]2)c2cc(Cl)ccc2N1 | 76% (active) | 57.9% (active) | 53.3% (active) | 57.5% (active) |  |  |  |  |  |  | 30.2% | 44% |
| C[C@H]1C[C@@H](C)C(=O)[C@@H]([C@H](O)CC2CC(=O)NC(=O)C2)C1 | 96.7% (active) | 92.3% (active) | 82.3% (active) | 91.3% (active) |  | 110% (active) | 97.9% (active) |  |  |  | 63.2% (active) | 62.9% (active) |
| N#Cc1cn(C2OC(CO)C(O)C2O)c2ncnc(N)c12 (stereo not drawn) | 81.4% (active) | 91.3% (active) | -24% | 89.7% (active) | 82% (active) | 107% (active) | 94.1% (active) | 91% (active) |  |  | 30.4% | 48.3% (active) |
| CC(=O)OC1(C)CC(C)C(=O)C(C(O)CC2CC(=O)NC(=O)C2)C1 (stereo not drawn) | 98% (active) | 96.7% (active) | 93.5% (active) | 95.6% (active) | 94.8% (active) | 110% (active) | 97.5% (active) | 95.8% (active) |  |  | 80.1% (active) | 71.5% (active) |
| CC(=O)OC1CC(OC2C(O)CC(OC3C(O)CC(OC4CCC5(C)C(CCC6C5CCC5(C)C(C7=CC(=O)OC7)C(O)CC65O)C4)OC3C)OC2C)OC(C)C1OC1OC(CO)C(O)C(O)C1O (stereo not drawn) | 93.4% (active) | 79.7% (active) | 39.1% | 72.8% (active) | 97.7% (active) | 111% (active) | 99.3% (active) | 85.1% (active) |  |  | 61.8% (active) | 13.5% |
